Results on 16 compounds are retold here after PubChem BioAssay AID1508625 (Wald Lab, School of Medicine, Case Western Reserve …, 2021).

The assay can be described thus: enhancers of NK cell killing of ovarian tumor cells, primary screen, imaging, OVCAR3, primary NK cells, calcein-AM imaging (AID 1508625).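 Also: compound given to NK cells 16 h before adding targets at 1.5 to 1 ratio.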 The settings on record: OVCAR3 lysis by primary NK cells, at 5 µM; z-score: measured here: robust Z-score, single-point normalisation.

`O=C(CSc1nc2cc3c(cc2c(=O)n1Cc1ccco1)OCO3)NCc1ccccc1`: the corrected activity, negative = more killing was -4.67% and the z-score is -1.24.
The matching figures for `Cc1cc(C)n(C(=O)c2nn(C)cc2I)n1`: -2.43% and -0.913.
In the case of `CCCNC(=O)C(=O)Nc1ccc(C(C)C)cc1`, the corrected activity, negative = more killing is -1.6% and the z-score is -0.603.
Regarding `COc1cccc(C(=O)N2CCN(C(=O)c3ccccc3OC)CC2)c1`, the corrected activity, negative = more killing was -2.57% and the z-score was -1.15.
`CCOc1ccc(-c2cc(=O)c3ccccc3o2)cc1`: the corrected activity, negative = more killing was -6.12% and the z-score is -2.28.
`CCC1=NN(C(=O)c2cccc(Cl)c2)C(O)(C(F)(F)F)C1` (configuration not stated): the corrected activity, negative = more killing was -2.2% and the z-score was -0.839.
With `Cn1c(SCc2c[nH]c3cc([N+](=O)[O-])ccc23)nc2sc3c(c2c1=O)CCCC3`, the corrected activity, negative = more killing was -1.25% and the z-score was -0.47.
As for `CCOc1ccc(S(=O)(=O)Nc2ccc(OC(F)(F)F)cc2)c2cccnc12`, the corrected activity, negative = more killing is -1.89% and the z-score was -0.602.
Take `COc1ccc(NC(=O)c2coc(=O)c3ccccc23)cc1Cl`: the corrected activity, negative = more killing was -3.91% and the z-score was -1.24.
With `CCCCNCC(=O)Nc1ccc(Br)cc1`, the corrected activity, negative = more killing is -5.05% and the z-score was -1.88.
`COc1cc([N+](=O)[O-])ccc1N1C(=O)C2C3C=CC(CC3)C2C1=O` (configuration not stated): the corrected activity, negative = more killing was 0.65% and the z-score was 0.231.
In the case of `O=c1oc(-c2ccc(Oc3ccc([N+](=O)[O-])cc3)cc2)nc2ccccc12`, the corrected activity, negative = more killing is -1.57% and the z-score was -0.62.
As to `O=C1OC(c2ccccc2Cl)=NC1=Cc1cccs1`, the corrected activity, negative = more killing is -0.515% and the z-score is -0.219.
On to `Cc1ccc(C=C(NC(=O)c2ccc(C)cc2)c2nc3ccccc3[nH]2)cc1`, for which the corrected activity, negative = more killing was -1.41% and the z-score was -0.73.
The like results for `COc1ccc(N2C3=C(C(=O)CC(C)(C)C3)C(c3cccc(F)c3)C3=C2CC(C)(C)CC3=O)c(OC)c1` were, in that order, -1.83% and -0.581.
The matching figures for `O=C1C2CCCCC2C(=O)N1c1cccc2ccccc12` (configuration not stated): -3.38% and -0.712.
